# Laboratory results: PubChem BioAssay (EPA / NIEHS)
# Records with an inconclusive call do not appear. Activity calls are given as the source filed them. The calls were made as follows: active = hit-call score of the fitted dose curve at least 0.9, where 1 is the maximum; inconclusive = response in the unintended direction; inactive = score below 0.9.
# Molecular target: human Thyroid Receptor Alpha (TRa), THRA (gene 7067) (UniProt P10827)
# Test: NVS_NR_hTRa_Antagonist: NovaScreen (NVS) Nuclear Receptor Binding Assay for human Thyroid Receptor Alpha Antagonism (TRa) (AID 2283362);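 also: activity is loss of signal relative to DMSO baseline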
# In short: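 Cell-free binding assay on extracted receptor protein, read 1 h after chemical dosing by AlphaLISA chemiluminescence; loss of signal relative to DMSO baseline marks antagonism. Primary screen ran in duplicate at 25 uM, with concentration series for actives.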
# human Thyroid Receptor Alpha (TRa), THRA (gene 7067), sequence (P10827 whole entry, looked up): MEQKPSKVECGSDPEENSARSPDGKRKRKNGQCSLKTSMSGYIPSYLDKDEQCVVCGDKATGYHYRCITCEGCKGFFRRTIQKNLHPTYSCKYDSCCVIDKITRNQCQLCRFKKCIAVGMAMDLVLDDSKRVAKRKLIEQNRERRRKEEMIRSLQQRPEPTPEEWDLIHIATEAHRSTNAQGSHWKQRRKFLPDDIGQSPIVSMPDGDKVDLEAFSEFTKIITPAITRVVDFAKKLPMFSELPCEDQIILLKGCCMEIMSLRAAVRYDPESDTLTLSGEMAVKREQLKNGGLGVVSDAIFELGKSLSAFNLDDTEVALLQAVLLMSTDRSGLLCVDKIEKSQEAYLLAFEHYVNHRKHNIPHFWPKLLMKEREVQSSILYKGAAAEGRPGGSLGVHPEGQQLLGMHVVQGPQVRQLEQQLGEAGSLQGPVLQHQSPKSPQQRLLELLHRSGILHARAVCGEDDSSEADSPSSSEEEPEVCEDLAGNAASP
SMILES,outcome,AC50
OC(c1ccc(Cl)cc1)(c1ccc(Cl)cc1)C(Cl)(Cl)Cl,inactive,
Cc1cnc(C2=NC(C)(C(C)C)C(=O)N2)c(C(=O)O)c1 (configuration not stated),inactive,
COP(=S)(OC)Oc1ccc([N+](=O)[O-])c(C)c1,inactive,
CNC(=O)Oc1cccc2ccccc12,inactive,
CN=C=S,inactive,
N#Cc1c(Cl)cccc1Cl,inactive,
CC(C)(C)C(=O)C(Oc1ccc(Cl)cc1)n1cncn1 (configuration not stated),inactive,
CCCCC(C#N)(Cn1cncn1)c1ccc(Cl)cc1 (configuration not stated),inactive,
Clc1nc(Cl)nc(Nc2ccccc2Cl)n1,,25 µM (active)
CCOC(=O)C(C)OC(=O)c1cc(Oc2ccc(C(F)(F)F)cc2Cl)ccc1[N+](=O)[O-] (configuration not stated),inactive,
CCCCC(O)(Cn1cncn1)c1ccc(Cl)cc1Cl (configuration not stated),inactive,
CCN(CC)c1nc(C)cc(OP(=S)(OC)OC)n1,inactive,

# Molecular target: Glucocorticoid receptor (Homo sapiens) (UniProt P04150)
# Sequence (P04150 whole entry, looked up): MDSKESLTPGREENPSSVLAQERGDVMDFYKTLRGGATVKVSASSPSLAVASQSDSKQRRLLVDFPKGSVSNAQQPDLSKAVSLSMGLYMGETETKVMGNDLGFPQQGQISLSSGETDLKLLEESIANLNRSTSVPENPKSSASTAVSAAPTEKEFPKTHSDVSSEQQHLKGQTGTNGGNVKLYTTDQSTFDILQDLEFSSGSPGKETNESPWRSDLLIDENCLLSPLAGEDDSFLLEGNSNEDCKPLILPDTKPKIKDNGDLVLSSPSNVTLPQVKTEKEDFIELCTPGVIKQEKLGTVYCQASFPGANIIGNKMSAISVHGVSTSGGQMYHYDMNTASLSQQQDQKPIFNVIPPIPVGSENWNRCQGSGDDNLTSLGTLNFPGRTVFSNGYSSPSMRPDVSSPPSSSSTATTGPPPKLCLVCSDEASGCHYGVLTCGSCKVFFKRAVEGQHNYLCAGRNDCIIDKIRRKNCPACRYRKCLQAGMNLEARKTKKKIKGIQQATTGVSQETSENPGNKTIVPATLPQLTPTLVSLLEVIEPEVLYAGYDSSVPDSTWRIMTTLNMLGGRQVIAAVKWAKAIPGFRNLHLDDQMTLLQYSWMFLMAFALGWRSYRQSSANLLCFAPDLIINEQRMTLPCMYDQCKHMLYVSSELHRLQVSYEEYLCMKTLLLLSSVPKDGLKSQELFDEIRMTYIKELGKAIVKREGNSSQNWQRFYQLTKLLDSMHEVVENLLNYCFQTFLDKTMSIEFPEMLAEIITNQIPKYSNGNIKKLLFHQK
# Test: NVS_NR_hGR: NovaScreen (NVS) Nuclear Receptor Binding Assay for human Glucocorticoid Receptor (GR) (AID 2283363);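 as to AC50: activity is loss of specific radioligand binding signal relative to DMSO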
# In short: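 Competitive displacement of a labelled ligand was measured on cell-free receptor preparations after 16 h exposure. Initial testing used 25 uM in duplicate with plate controls; confirmed actives went into concentration series.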
SMILES,AC50,outcome
OC(c1ccc(Cl)cc1)(c1ccc(Cl)cc1)C(Cl)(Cl)Cl,6.9 µM (active),
CC1(C)C(C=C(Cl)Cl)C1C(=O)OC(C#N)c1cccc(Oc2ccccc2)c1 (configuration not stated),,inactive
CCCN(CC)CC1COC2(CCC(C(C)(C)C)CC2)O1 (configuration not stated),,inactive
COP(=S)(OC)Oc1ccc([N+](=O)[O-])c(C)c1,9.62 µM (active),
CC(C)C1(C)N=C(c2ncccc2C(=O)O)NC1=O (configuration not stated),,inactive
CCCCOCN(C(=O)CCl)c1c(CC)cccc1CC,8.18 µM (active),
CC(C)=CC1C(C(=O)OCc2coc(Cc3ccccc3)c2)C1(C)C (configuration not stated),,inactive
CC(C)Oc1cccc(NC(=O)c2ccccc2C(F)(F)F)c1,,inactive
N#Cc1c(Cl)cccc1Cl,,inactive
CC(C)(C)C(=O)C(Oc1ccc(Cl)cc1)n1cncn1 (configuration not stated),,inactive
CCCCC(C#N)(Cn1cncn1)c1ccc(Cl)cc1 (configuration not stated),,inactive
CCOC(=O)C(C)OC(=O)c1cc(Oc2ccc(C(F)(F)F)cc2Cl)ccc1[N+](=O)[O-] (configuration not stated),,inactive
CCCCC(O)(Cn1cncn1)c1ccc(Cl)cc1Cl (configuration not stated),1.29 µM (active),
CCN(CC)c1nc(C)cc(OP(=S)(OC)OC)n1,9.72 µM (active),
CCNC(=O)NC(=O)C(C#N)=NOC,,inactive

# Molecular target: Nuclear receptor subfamily 1 group I member 2 (Homo sapiens) (UniProt O75469)
# Sequence (O75469 whole entry, looked up): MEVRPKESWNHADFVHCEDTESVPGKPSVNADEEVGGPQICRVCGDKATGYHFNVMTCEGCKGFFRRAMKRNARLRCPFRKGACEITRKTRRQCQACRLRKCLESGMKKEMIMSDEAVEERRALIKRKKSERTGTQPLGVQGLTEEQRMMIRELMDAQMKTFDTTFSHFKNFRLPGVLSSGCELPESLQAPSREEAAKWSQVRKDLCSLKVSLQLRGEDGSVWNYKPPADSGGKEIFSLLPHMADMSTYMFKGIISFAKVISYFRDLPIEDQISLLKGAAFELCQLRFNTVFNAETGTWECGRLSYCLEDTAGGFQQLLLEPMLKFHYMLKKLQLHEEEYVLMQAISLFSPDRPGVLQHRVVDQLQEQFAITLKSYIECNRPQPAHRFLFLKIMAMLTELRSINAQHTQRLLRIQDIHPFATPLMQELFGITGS
# Test: NVS_NR_hPXR: NovaScreen (NVS) Nuclear Receptor Binding Assay for human Pregnane X Receptor (PXR) (AID 2283365);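 also: a drop in FRET signal versus DMSO baseline means the compound binds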
# In short: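 Cell-free binding assay with extracted human PXR protein, read by TR-FRET 2 h after dosing; loss of signal relative to DMSO baseline indicates binding. Primary screen at 25 uM in duplicate, actives retested in concentration series.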
SMILES,outcome,AC50
CCCN(CC)CC1COC2(CCC(C(C)(C)C)CC2)O1 (configuration not stated),inactive,
CC(C)C1(C)N=C(c2ncccc2C(=O)O)NC1=O (configuration not stated),inactive,
N#Cc1c(Cl)cccc1Cl,inactive,
CC(C)(C)C(=O)C(Oc1ccc(Cl)cc1)n1cncn1 (configuration not stated),,2.31 µM (active)
CCNC(=O)NC(=O)C(C#N)=NOC,inactive,
